Bioassay records as filed in PubChem.
TCR act: T cell receptor activation. primary human leukocytes, anti-CD3, IL-2 HTRF, 48 h. Potency, µM (highest dose often 9.22 µM), inactives show at the top dose activation of IL-2 secretion, actives largely listed as activators. 330,000 tested, under 10 active; note: % of control where 0% means no effect
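Primary human leukocytes receive a-CD3 beads and test compound and are incubated 48 hr. Secreted IL-2 is then assayed by HTRF, measuring 665nm acceptor emission after 320nm excitation of the europium donor.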
AT treatment: candidate therapy for ataxia-telangiectasia | F2112 A-T fibroblasts, KAP-1 phosphorylation AlphaLISA; neocarzinostatin DNA damage 30 min before lysis | Potency, µM (doses to about 57.5 µM), for the others: at the top dose activation, hits mostly activators | 0.19% of 320,000 active | AID 485349; note: potency is the fitted concentration of half-maximal effect; % of control where 0% means no effect; nearly all actives have a fitted effect of over 45% in size
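hTERT-immortalized A-T patient fibroblasts (F2112), 500 cells/well in OPTI-MEM, 1% FBS, got compounds for 60 min, then NCS for 30 min at 37C. Lysates were then assayed for phospho-KAP-1 by AlphaLISA (anti-pKAP1 donor, anti-KAP1 acceptor beads), 6 hr at 25C.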
Nrf2 inh: blocks Nrf2 signaling | A549 ARE-Fluc reporter, luciferase luminescence, 18-24 h | Potency, µM (titrated, usually from 46 µM), for the others: at the highest dose activity change, negative = inhibition, usual class: inhibitors | 2.1% of 360,000 active | AID 504444; note: potency is the fitted concentration of half-maximal effect; % is set by controls: 0 for no effect and ±100 for the full control effect; nearly all actives have a fitted effect of over 60% in size
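In this cell-based qHTS, ARE-driven firefly luciferase in A549 cells reports Nrf2 activity; the luminescent signal after BugLite lysis is the measured value, with a prior CellTiter-Fluor read for cell health.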
A549 viability: A549 cytotoxicity, counter-screen for Nrf2 inhibitors. A549 ARE-Fluc cells, CellTiter-Fluor viability, 18-24 h. Potency, µM (top dose mostly 46 µM), for the others: top-dose activity change, negative = cytotoxicity, actives largely listed as inhibitors. 0.16% of 390,000 active; note: potency is the fitted concentration of half-maximal effect; % is set by controls: 0 for no effect and ±100 for the full control effect
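Cytotoxicity counterscreen: CellTiter-Fluor fluorescence was measured in A549 ARE_Fluc cells after 18-24 h of compound exposure in a concentration series. The subsequent BugLite luminescent read reports ARE-luciferase activity.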
CCT chaperon mod: modulators of cytosolic chaperonin (CCT/TRiC) activity | purified chaperonin ATPase assay, HTRF ADP detection, 30 min | activity change, % (concentration not given with the values), hits read low | 0.3% of 360,000 active | AID 651819; in the data active = activity change below about -30%; note: % is set by controls: 0 for no effect and ±100 for the full control effect
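Nucleotide hydrolysis assay: TRiC at 20–40 nM final (set by batch activity) with 10 uM ATP, 30 min at 37 °C, in presence of 76 uM compound. Detection by competitive ADP HTRF, 30 min ambient.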
Nrf2 ARE act: activators of Nrf2 (ARE) signaling; AREc32 ARE-luciferase reporter (MCF7-derived line), luminescence, 24 h; Potency, µM (series often up to 46.1 µM), inactives show at the highest dose activation, actives largely listed as activators; 0.31% of 410,000 active; AID 624171; note: potency is the fitted concentration of half-maximal effect; % of control where 0% means no effect; nearly all actives have a fitted effect of over 65% in size
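ARE-driven firefly luciferase activity in AREc32 cells measured after a 24 hr compound exposure at 37 deg C, using Steady-Glo reagent and a 30 min room-temperature hold.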
* marks the source's active call; other numbers are inactive results; ? = inconclusive; · = no result given; ! = a repeat was not active; [ ] = remark or other dose. This is a sample that favours compounds with a hit; in the whole collection about 2.6% have one here. Unless noted, calls come from the whole dose curve; as a rule, active = well fitted curve in the direction sought with a large enough effect; inconclusive = small, poorly fitted or top-dose-only effect, or another doubt; inactive = no such curve, though single readings can be large; an effect the other way counts as inactive or inconclusive.

SMILES	TCR act	AT treatment	Nrf2 inh	A549 viability	CCT chaperon mod	Nrf2 ARE act
CN(CC(=O)Nc1ccc(F)cc1)c1ccc(S(=O)(=O)N2CCCCC2)cc1[N+](=O)[O-]	-7.5%[46.1 µM]	1.2%	13µM*	-7.4%	1.0	0.4%[9.22 µM]
Cc1ccc(-c2nnn(CC(=O)N(CCN3CCOCC3)C(C(=O)NC(C)(C)C)c3ccc(C)o3)n2)cc1 (stereo not given)	2.2%	4.6%	-10.0%	-9.0%	0.9	-0.1%
COc1cc(-c2nc(Cn3nnc(C(=O)Nc4ccccc4C)c3C)c(C)o2)cc(OC)c1OC	·	·	-5.2%	-8.5%	·	0.1%
C[C@@H]1CN([C@H](C)CO)C(=O)c2cc(NC(=O)Nc3ccc(C(F)(F)F)cc3)ccc2O[C@H]1CN(C)S(=O)(=O)c1ccccc1	-4.1%	-6.3%	16.4µM*	?	-5.2	0.3%
C/C(=N\Nc1ccc([N+](=O)[O-])cc1[N+](=O)[O-])c1cccnc1	-4.7%	0.0%	?	-16.4%	0.9	5.7%
COc1cccc(N=Nc2ccc(O)c3ncccc23)c1	1.3%	-17.9%	?	?	-1.8	11.2µM*
COc1ccc(Br)cc1S(=O)(=O)NNC(=O)c1c(C)nc2ccccn12	3.3%	1.9%	-18.3%	-9.5%	-0.4	0.5%
COc1ccc(NC(=O)CN2CCCN(S(=O)(=O)c3ccc(Br)cc3)CC2)c(OC)c1	·	·	20.6µM*	18.4µM*	·	3.4%
C=CCOc1ccc(/C=C/C(=O)OCC(=O)N2CCCc3ccccc32)cc1	-1.5%	8.7%	1.8%	-8.4%	-0.5	2.8%
N#C/C(=N\Nc1cccc(F)c1)C(=O)C1CC1	1.6%	0.4%	20.6µM*	?	0.7	0.0%
CCOC(=O)c1cccc(Nc2nc(C(=O)OCC)nc3ccccc23)c1	·	·	·	10.4%	·	0.0%
O=C(Nc1nc(-c2ccccc2)cs1)c1ccco1	-4.2%	33.8%	15.1%	1.2%	-0.6	14.1µM*
COC(=O)C1=C(C)NC(=O)/C1=C\c1cc(C)n(-c2c(C)cccc2C)c1C	·	·	23.1µM*	20.6µM*	-3.2	6.1%
CCN1CCN(c2cc(C)c3cc(NC(=O)c4ccc(OC)c(OC)c4)ccc3n2)CC1	2.1%	-3.1%	16.4µM*!	16.4µM*!	0.6	5.6%
CCOC(=O)c1ccccc1NC1c2ccccc2C(=O)N1C1CCN(C(=O)OCC)CC1 (stereo not given)	-1.9%[46.1 µM]	11.9%	16.4µM*	2.6%	-1.6	3.7%
NS(=O)(=O)c1ccc(NC(=O)CSc2nc3ccccc3n2-c2ccccc2)cc1	3.0%[46.1 µM]	5.3%	?	?	-2.4	1.8%
COc1cccc(/C=C/c2ccc3cccc(O)c3n2)c1OC	-4.8%	21.1%	0.0%	-4.1%	-1.2	?
COc1ccc(-n2cnnc2SCC(=O)Nc2cc(S(=O)(=O)N3CCCCC3)ccc2C)cc1	-5.0%[46.1 µM]	-1.7%	?	-12.0%	-4.1	3.0%
Cc1cccc(C(=O)NC2CCN(C#N)CC2)c1	·	·	-7.6%	-3.2%	·	·
CC(C)[C@H](NC(=O)c1ccccc1Cl)C(=O)Nc1nc(-c2ccccn2)cs1	1.0%	-5.1%	14.6µM*	-26.8%	0.2	-0.2%
O=C(CCCN1C(=O)/C(=C/c2ccccc2Cl)SC1=S)NNC(=O)c1ccncc1	-5.6%	-11.5%	25.9µM*	-30.6%	-0.3	-1.0%
CCOC(=O)c1cc(OC(=O)c2ccccc2)n(-c2ccccc2)n1	-4.8%	-2.5%	-24.7%	-1.1%	-1.0	-0.6%
Cc1ccc(C(=O)O/N=C/c2c(N3CCOCC3)n(C)c3ccccc23)cc1	9.8%	9.2%	?	-1.1%	-1.1	-0.9%
CCOc1ccc(NC(=O)C2CCCN(c3c(CC)c(C)nc4ncnn34)C2)cc1 (stereo not given)	2.6%	4.0%	10.3µM*	-13.9%	2.0	0.2%
O=C1c2ccccc2C(=O)N1c1cnc2ccccc2c1	·	·	9.5%	10.4%	·	·
SMILES	TCR act	AT treatment	Nrf2 inh	A549 viability	CCT chaperon mod	Nrf2 ARE act
CCC(C)(C)C1CCC2(CC1)NC(=O)N(CC(=O)N(C)CC(=O)Nc1ccccc1C(F)(F)F)C2=O (stereo not given)	5.0%	-9.4%	14.6µM*	-19.9%	1.0	-0.7%
Cc1nnc(N2CCN(c3ccccc3F)CC2)c2c1nnn2Cc1ccc(F)cc1	·	·	-2.4%	0.1%	·	0.2%
O=C1NC(=S)SC1=Cc1ccccc1Cl	2.7%	·	?	?	-4.2	9.2%
Cc1cc(NC(=O)CSc2nc3ccccc3cc2C#N)no1	2.3%	1.2%	-3.2%	-1.0%	-93.6*	2.4%
Cc1ccccc1CN1C(=O)C(O)(c2c[nH]c3ccccc23)c2cc(Cl)ccc21 (stereo not given)	·	·	?	-19.5%	·	-3.8%
COc1ncc(-c2ccc3c(c2)S(=O)(=O)c2cccc(C(=O)O)c2C3=O)cn1	-6.7%	-0.3%	8.8%	-6.2%	-3.4	-0.3%
COc1ccc(CN(C)C(=O)CNC(=O)c2ccc3ccccc3c2)c(OC)c1	0.9%	-4.4%	?	0.8%	0.4	0.0%
O=C1NC2(CCCCCC2)C(=O)N1Cc1cccc([N+](=O)[O-])c1	1.9%	45.5%	-7.6%	14.0%	1.1	0.3%
CCc1cc2c(N3CCN(c4ccccc4)CC3)ncnc2s1	0.7%	13.0%	18.4µM*	-10.0%	2.5	0.2%
Cc1cccc(S(=O)(=O)c2cn(Cc3ccccc3)c3cc(N4CCCCC4)c(F)cc3c2=O)c1	·	·	-8.7%	-24.1%	·	-0.7%
Cc1ccc(S(=O)(=O)/C(C#N)=C/c2c[nH]c3ccccc23)cc1	4.2%	18.6%	16.4µM*	-22.7%	0.4	2.8%
CC(=O)N1N=C(c2ccc(Br)cc2)OC1(C)CC(=O)Nc1ccccc1 (stereo not given)	-4.2%[46.1 µM]	6.5%	23.1µM*	?	-3.9	0.7%
CCc1ccc(N2CC(c3nc4ccccc4n3Cc3ccccc3C)CC2=O)cc1 (stereo not given)	·	·	14.6µM*	-7.4%	·	0.7%
CCOC(=O)c1sc(S(C)(=O)=O)c2c1CC(C)(C)C/C2=N/O	0.0%	3.8%	13.0%	-0.2%	-3.0	2.9%
CN(C)S(=O)(=O)c1cccc(NC(=O)CSc2nncn2C)c1	2.9%	0.0%	8.2%	-5.6%	0.7	-0.3%
CCC1CCCCN1CCCNC(=O)Cn1ncc2c(C)n(Cc3ccccc3Cl)c(C)c2c1=O (stereo not given)	-2.2%	1.4%	-12.5%	-3.1%	-0.3	0.3%
COc1ccc(/C=N/Nc2nn3cnnc3c3ccccc23)cc1	8.8%	44.7µM*	-10.3%	1.9%	-2.9	0.2%
COc1ccc(NS(=O)(=O)c2ccc(N3CCCCC3)c(N)c2)cc1	-2.8%	-4.0%	6.51µM*	-8.5%	-1.0	6.0%
COc1cccc(Cn2nnc(C(=O)Nc3cc(C)ccc3OC)c2N)c1	-4.4%	-19.0%	-14.4%	11.4%	-2.5	0.0%
